# Inconclusive results are not listed. Where a call stands in place of a potency, no number is given. The source made the active and inactive calls. Calls come from the whole dose curve; as a rule, active = well fitted curve in the direction sought with a large enough effect; inconclusive = small, poorly fitted or top-dose-only effect, or another doubt; inactive = no such curve, though single readings can be large; an effect the other way counts as inactive or inconclusive.
# What was measured:
# [1] = Primary qHTS for inhibitors of nuclear receptor binding SET domain protein 2 (NSD2) in an isogenic RCH-ACV NSD2 p.E1099K mutant (9B) (AID 1645876)
# [2] = Primary qHTS for inhibitors of nuclear receptor binding SET domain protein 2 (NSD2) in an RCH-ACV wild type WT cells (2C) (AID 1645877)
# Note: nearly all actives have a fitted effect of over 70% in size.
# Potency is the fitted concentration of half-maximal effect.
Compound,Potency [1],Potency [2],outcome [1],outcome [2]
CC[C@]12C=CCN3CC[C@@]4(c5cc([C@@]6(C(=O)OC)C[C@H]7C[C@@H](C(C)(F)F)CN(Cc8c6[nH]c6ccccc86)C7)c(OC)cc5N(C)[C@H]4[C@@](O)(C(=O)OC)[C@@H]1OC(C)=O)[C@@H]32,139 nM (active),87.9 nM (active),–,–
COC(=O)c1ccc(OC(CO)C(O)c2ccc(O)c(OC)c2)c(OC)c1 (stereo not given),inactive,inactive,–,–
CC(=O)N[C@@H](CCCCN)C(=O)N(C)[C@@H](CC(C)C)C(=O)N[C@H](C(=O)N(C)[C@@H](Cc1ccccc1)C(=O)N[C@H](Cc1ccccc1)C(N)=O)C(C)C,–,–,inactive [at 4.96 µM],inactive [at 4.96 µM]
C=C1C(OC(=O)/C(C)=C\C)[C@@]23CCC4[C@@](C)(CCC[C@@]4(C)C(=O)O)C2CC[C@H]1C3OC(C)=O (stereo not given in full),inactive,inactive,–,–
CC(=O)c1ccc2c(c1)C(O)C(C(C)(C)O)O2 (stereo not given),inactive,inactive,–,–
C[C@H]1CC(=O)Nc2cccc(-c3cnn(C(C)(C)C)c3)c2N1,inactive,inactive,–,–
C(#Cc1nc2ncccc2nc1OCCN1CCCC1)c1ccccc1,2580 nM (active),2300 nM (active),–,–
COc1c2ccoc2cc2oc(CO[C@@H]3O[C@H](CO)[C@@H](O)[C@H](O)[C@H]3O)cc(=O)c12,inactive,inactive,–,–
COC(=O)/C=C/C12COC(C)(C)C1C(O)C(OC(C)=O)C1(C)C2CCC2(C)C(c3ccoc3)OC(=O)C3OC321 (stereo not given),inactive,inactive,–,–
Cn1c(=O)cc(N2CCCC(N)C2)n(Cc2cc(F)ccc2C#N)c1=O (stereo not given),inactive,inactive,–,–

# — PubChem BioAssay (NCATS)
